We go through 40 molecules from PubChem BioAssay (NCI).

The panel holds about 83,000 compounds, 20% with a hit somewhere; the sample as a whole holds those more often.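 Values shown are percent growth following 48 h exposure of cells in 96-well plates to a single concentration of compound; below 10 was considered active.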 A number with no mark means an inactive call. Activity calls are given as the source filed them.

The subject of the assay is SK-MEL-28 melanoma. The assay can be described thus: NCI-60 one-dose screen, 48 h (100 = growth as untreated, 0 = no growth, -100 = all killed). To be noted: 10 µM unless noted. As to the method:
Growth inhibition of the SK-MEL-28 human tumor cell line is measured as a screen for anti-cancer activity. Cells are grown in 96 well plates and exposed to the test compound for 48 hours. Compounds are tested at a single concentration, which is 10^-5 M for most compounds. The reported endpoint is percent growth (GI% or GIPRCNT), where numbers from 0 - 100% represent growth inhibition, and numbers from -100% - 0 represent cell death. For example, a value of 40 represents 60% growth inhibition. A value of 0 means no net growth occurred over the course of the experiment. A value of -40 indicates 40% of cells at the beginning of the experiment died by the end of the experiment. A value of -100 means all cells are dead at the end of the experiment.
NCI-60 Human Tumor Cell Lines Screen was performed using the standard one-dose NCI protocol, which is described in more detail at https://dtp.cancer.gov/discovery_development/nci-60/default.htm.
Compounds with GIPRCNT values below 10 were considered active. Activity score was based on GIPRCNT using the following formula: […]
Score is 0 for GIPRCNT values of 100 or above, 50 for GIPRCNT values of 0, and 100 for GIPRCNT values of -100.
As to `Oc1ccc(CSc2nnc(-c3ccc(Cl)cc3)o2)c2cccnc12`, the growth is 26.6%.

For `O=C(Nc1ccc(-c2nc(-c3cccc(O)c3)c(-c3ccnc(Br)c3)[nH]2)cc1)c1ccccc1`, the growth is 34.2%.

As for `O=C1Nc2cc(OC(F)(F)F)ccc2Oc2ccc(-c3ccnc(N4CCNCC4)c3)cc21`, the growth was -80.9% (active). Then `O=C(COc1ccc(C2SCC(=O)N2c2ccccc2)cc1)c1ccccc1` (stereo not given), with 105%; and `CN1CCN(c2ccc(NC(=O)Nc3ccc4c(ccn4-c4cccc(C(N)=O)n4)c3)cc2C(F)(F)F)CC1`, with -53.6% (active). In the case of `COC(=O)c1nc(-c2ccc(C)cc2)oc1S(=O)(=O)N1CCN(c2oc(-c3ccccc3)nc2C#N)CC1`, the growth is 99.6%. Then `O=C1c2c(c3c4cc(O)ccc4oc3c3[nH]c4ccccc4c23)C(=O)N1O`, with 19.4%.

`NNC(=O)c1sc2nc(-c3cnccn3)cc(-c3cccs3)c2c1N`: the growth is 101%. Then `CN(C)C(=O)c1ccccc1-n1cnc2ccccc2c1=O`, with 103%; and `COc1cc2cc(Oc3ccc(NC(=O)Nc4cc(C(F)(F)F)cc(C(F)(F)F)c4)cc3)c(C)nc2cc1OCCN(C)C`, with 110%; and `CN(C)CCn1c2ccc(N)cc2c2nc3ccccc3nc21`, with 54.5%. Turning to `CS(=O)(=O)c1nccc(-c2c(-c3ccc(F)c(OCCc4ccccc4)c3)nc3sccn23)n1`, the growth was 57.3%. Next, `O=C(/C=C1\C=CN(CCCCF)c2ccccc21)n1ccc2ccccc21`: 108%. Take `COc1ccc(NC2=C(Cl)C(=O)C(C)=C(C)C2=O)cc1`: the growth was 103%.

Regarding `O=C(NNc1nc2cc(F)c(F)cc2n2cccc12)c1cccnn1`, the growth was 27.3%.

For `Oc1ccccc1/C=N/Nc1nc(N/N=C/c2ccccc2O)nc(N2CCOCC2)n1`, the growth was 28%. In the case of `O=C(Cn1cc(CN2C(=O)c3ccc([N+](=O)[O-])cc3C2=O)nn1)Nc1ccccc1Br`, the growth was 108%.

Take `CCCCCCNC(=O)Oc1ccc(/C(=C(/C)c2ccccc2)c2ccc(OCCN(C)C)cc2)cc1`: the growth was 55.1%. Then `COc1ccc(-c2cc(-c3cccc4ccccc34)n3c(n2)nc2ccccc23)cc1`, with 70.2%. Next, `NS(=O)(=O)c1ccc(-n2cc(CC=O)nn2)cc1`: 114%; `Cc1ccc(NC(=O)c2ccc(CN3CCN(C)CC3)c(C(F)(F)F)c2)cc1Oc1ccc(-c2[nH]nc3ncnc(N)c23)cc1`: 68.6%; `COc1ccc2c(ccn2C(=O)N2c3ccccc3Sc3ccccc32)c1`: 66.4%. Then `COc1ccc(Oc2ccc(C3CC(c4cc(OC)c(OC)c(OC)c4)=NN3C(C)=O)cc2)cc1` (stereo not given), with 43.3%; and `C#C[C@]1(O)CC[C@H]2[C@@H]3CC=C4c5sc(Nc6nc(C)cc(OC)n6)nc5CC[C@]4(C)[C@H]3CC[C@@]21C`, with 21.1%; and `O=C(O)c1ccc(-n2cc(CNc3ccc(F)cc3)c(-c3ccc(C(F)(F)F)cc3)n2)cc1`, with 88.1%.

`COc1cc(O)c2c(c1)/C=C/C[C@H](O)[C@H](O)C(=O)/C=C\C[C@H](C)OC2=O`: the growth was -3.57% (active). Regarding `CC(=O)Nc1ccc(C)c(Nc2cc(-c3ccc(-n4cccn4)cc3)[nH]n2)c1`, the growth is 61%. On to `Cc1ccc(/C=C/c2nn3c(-c4ccco4)nnc3s2)cc1`, for which the growth is 94.1%. Next, `Oc1ccc(CSc2nnc(-c3ccc(Br)cc3)o2)c2cccnc12`: 32.8%.

With `NS(=O)(=O)c1ccc(Nc2nc(N/N=C/c3ccc(C(F)(F)F)cc3)nc(Nc3ccccc3)n2)cc1`, the growth was 27.2%.

Take `Nc1ccc(-c2nnc(SCc3ccc(O)c4ncccc34)o2)cc1`: the growth is 10.6%.

On to `CC(=O)Nc1ccc(NC(=O)Nc2cccc(-c3nc(-c4ccc(NC(=O)c5cccs5)cc4Cl)no3)c2)cc1C(F)(F)F`, for which the growth is -90.1% (active). Next, `COc1ccc([C@H]2[C@H](O)C(=O)N2c2cc(OC)c(OC)c(OC)c2)cc1O`: 62%; `COc1ccc(/C=N\NC(=O)c2ccc3nc(-c4ccc(Br)cc4)[nH]c3c2)cc1`: 13.8%. For the molecule `Cc1ccc(Nc2ncnc3c2c(C)nn3-c2ccc([N+](=O)[O-])cc2)cc1`, the growth was 97.5%. Take `N#C/C(=C\c1ccc(-c2ccc(F)cc2)o1)C(=O)Nc1ncc(Cc2ccc(Cl)cc2Cl)s1`: the growth is 39.5%. Take `O=C1[C@H]2Cc3c([nH]c4ccccc34)[C@H](c3ccc(Cl)cc3)N2C(=O)CN1C1CCN(Cc2c(Cl)cccc2Cl)CC1`: the growth was 98.8%.

In the case of `CCC(C)[C@H]1OC(=O)[C@H](C(C)C)N(C)C(=O)[C@@H](C(C)C)OC(=O)[C@H](C(C)C)N(C)C(=O)[C@@H](C(C)CC)OC(=O)[C@H](C(C)C)N(C)C1=O` (stereo not given in full), the growth is 32.2%. Regarding `C/C(=N\NC(=S)Nc1ccc(Br)cc1)c1cc2ccccc2oc1=O`, the growth is 21.6%. Then `CCCCCCCCNC(=O)c1ccc(Cn2c(CCCC)nc3c(N)nc4ccccc4c32)cc1`, with -94% (active).
